Measurements: PubChem BioAssay (NCATS)
Where “and” joins values, the source holds several entries; their conditions need not be identical. Equal entries are not always repeated. Results filed as inconclusive are left out. Where a call stands in place of a potency, no number is given. Calls of active or inactive are those of the source. Calls come from the whole dose curve; as a rule, active = well fitted inhibition curve with a large enough effect; inconclusive = small, poorly fitted or top-dose-only effect; inactive = no such curve, though single readings can be large or run the other way. Where a SMILES comes first, the peptide text is derived from it. [ ]: non-standard residue; d: D form. PhLac = O=C(O)[CH](O)Cc1ccccc1; NMeV = CN[CH](C(=O)O)C(C)C

Test: Primary qHTS for inhibitors of nuclear receptor binding SET domain protein 2 (NSD2) in an RCH-ACV wild type WT cells (2C) (AID 1645877); note: nearly all actives have a fitted effect of over 70% in size
Settings: RCH-ACV (leukaemia line) NSD2 WT (2C) viability, CellTiter-Glo, 72 h; series mostly up to 44.9 µM
Potency is the fitted concentration of half-maximal effect.

Row | Compound | Potency | activity change, negative = cell killing
1 | CC1=CCC2C(C)(CO)CCCC2(CO)C1CO (stereo not drawn) | inactive | 
2 | COC(=O)[C@]12C(=O)C(C)=C(O)[C@@]1(C)C(C)=CC1[C@@]34CC[C@@H](OC(C)=O)C(C)(C)C3[C@H](C[C@]12C)OC4=O (stereo partly drawn) | inactive | 
3 | C/C(=C\CCC(C)(O)c1ccc(C)cc1)C(=O)O (stereo not drawn) | inactive | 
4 | C/C=C(\C)C(=O)O[C@@H]1CC2[C@@H](CC=C3C[C@@H](O[C@H]4C[C@H](OC)[C@H](O[C@H]5C[C@H](OC)[C@H](O[C@H]6C[C@H](OC)[C@H](O[C@H]7C[C@@H](OC)[C@H](O[C@@H]8O[C@H](CO)[C@@H](O)[C@H](O)[C@H]8O)[C@@H](C)O7)[C@@H](C)O6)[C@@H](C)O5)[C@@H](C)O4)CC[C@@]32C)[C@@]2(O)CC[C@H](C(C)=O)[C@@]12C (stereo partly drawn) |  | -18.8% [at 9.23 µM] (inactive)
5 | O=C(/C=C/c1ccc(O)cc1)O[C@H]1[C@@H]2C=CO[C@@H](O[C@@H]3O[C@H](CO)[C@@H](O)[C@H](O)[C@H]3O)[C@@H]2[C@@]2(CO)O[C@@H]12 | inactive | 
6 | CC1(C)CC[C@]2(C(=O)O)CC[C@]3(C)C(=CCC4[C@@]5(C)CC[C@H](O[C@@H]6O[C@H](C(=O)O)[C@@H](O)[C@H](O)[C@H]6O)C(C)(CO)C5CC[C@]43C)C2C1 (stereo partly drawn) | inactive | 
7 | CC(C)C(C(=O)N1CCCC1C(=O)O)N(C)C(=O)C(O)Cc1ccccc1 (stereo not drawn) (H-[PhLac]-[NMeV]-Pro-OH; configuration not given here) | inactive | 
8 | CC(C)C1=CC2=CCC3[C@](C)(CCC[C@@]3(C)C(=O)O)C2CC1O (stereo partly drawn) | inactive | 
9 | C[C@@H]1C[C@H](O)/C=C/[C@H](O)[C@@H](O)CC(=O)O1 | inactive | 
10 | COc1cc(N2CCC(N(C)C)CC2)ccc1Nc1ncc(Cl)c(Nc2ccccc2P(C)(C)=O)n1 | 3.25 µM (active) and 3.32 µM (active) | 
11 | C[C@]12CCC(=O)C=C1[C@@H](O)C[C@@H]1[C@@H]2[C@@H](O)C[C@@]2(C)[C@H]1CC[C@]2(O)C(=O)CO | inactive | 
12 | CC1[C@@H](O)[C@@H](O)C2[C@]3(C)C(C[C@H]4OC(=O)[C@H](O)[C@]1(O)[C@@]24C)C(C)(O)C[C@H](O)[C@H]3O (stereo partly drawn) | inactive | 
13 | C=C[C@H]1[C@H](O[C@@H]2O[C@H](CO)[C@@H](O)[C@H](O)[C@H]2O)OC=C(C(=O)OC)[C@H]1C[C@@H]1N[C@H](C(=O)O)Cc2c1[nH]c1ccccc21 | inactive | 
14 | CC(=O)O[C@H]1[C@H](Oc2ccccc2COC(=O)C2(O)C=CCCC2=O)O[C@H](CO)[C@@H](O)[C@@H]1O (stereo partly drawn) | 7.09 µM (active) | 
15 | COc1cc(/C=C/C(=O)OC2[C@H](O)CC(O)(C(=O)O)C[C@H]2O)ccc1O (stereo partly drawn) | inactive | 
16 | CC1NC(=O)CNC(=O)C(C(C)C)NC(=O)C2CCCN2C(=O)C(C(C)C)NC(=O)C(Cc2c[nH]c3ccccc23)NC1=O (stereo not drawn) (cyclo(GAWVPV); configuration not given here) | inactive | 
17 | CC1(C(=O)O)CCCC2(C)C1CCC13CC(CCC21)C1(CO)OC31 (stereo not drawn) | inactive | 
18 | CC1=CC(=O)CC(C)(CO[C@@H]2O[C@H](CO)[C@@H](O)[C@H](O)[C@H]2O)C1(O)/C=C/C(C)=C/C(=O)O (stereo partly drawn) | inactive | 
19 | CC(C)(O)C1=CCC23COC(C2)C(O)(C(=O)O)CCC13 (stereo not drawn) | inactive | 
20 | NCc1c[nH]c(=S)n1C1CCc2c(F)cc(F)cc2C1 (stereo not drawn) | inactive | 
21 | C=C1CC[C@H]2[C@@H](/C=C(\C)C(=O)[C@@]3(OC(C)=O)C[C@H](C)[C@H](OC(C)=O)[C@@H]3[C@H]1OC(C)=O)C2(C)C | inactive | 
22 | CC(=O)Oc1cc2c(s1)CCN([C@H](C(=O)C1CC1)c1ccccc1F)C2 | inactive | 
23 | C=CCc1ccc(O[C@@H]2O[C@H](CO[C@@H]3O[C@@H](C)[C@H](O)[C@@H](O)[C@H]3O)[C@@H](O)[C@H](O)[C@H]2O)cc1 | inactive | 
24 | CC(C)CC(=O)n1cc(C(N)=O)c(=O)cc1C(O)c1ccccc1 (stereo not drawn) | inactive | 
25 | CC/C=C/CC1=C(CCCCCCCC(=O)O)CCC1=O | inactive | 
26 | CNC(=O)[C@H]1O[C@@H](n2cnc3c(NCc4ccc(N)c(I)c4)ncnc32)[C@H](O)[C@@H]1O |  | 2.39% [at 9.23 µM] (inactive)
27 | C[C@@H]1C[C@H](O[C@@H]2O[C@H](CO[C@@H]3OC[C@](O)(CO)[C@H]3O)[C@@H](O)[C@H](O)[C@H]2O)CC(C)(C)[C@H]1/C=C/[C@@H](C)O | inactive | 
28 | CC1=CC(=O)C2C(C)(C)CC(O)CC2(C)C1CO (stereo not drawn) | inactive | 
